PubChem BioAssay (EPA / NIEHS)
Records with an inconclusive call do not appear. Active and inactive are the calls of the source. Rule for the calls: active = hit-call score of the fitted dose curve at least 0.9, where 1 is the maximum; inconclusive = response in the unintended direction; inactive = score below 0.9.

Columns and labels:
[1] = target: Sodium channel protein type 1 subunit alpha (Rattus norvegicus) (UniProt P04774); test: NVS_IC_rNaCh_site2: NovaScreen (NVS) Ion Channel Assay for rat Sodium Channel, Site 2 (NaCh) (AID 2283322);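 note: hit means loss of radioligand binding signal relative to DMSO so AC50 marks displacement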
In short: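 Initial duplicate single-point testing at 25 uM, followed by concentration-response runs for actives. Binding of radioligand to rat forebrain membranes quantified after 1 h via filter-based radiodetection.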

[2] = target: human Peripheral-type Benzodiazepine Receptor (PBR), TSPO (gene 706) (UniProt P30536); test: NVS_MP_hPBR: NovaScreen (NVS) Membrane Protein Assay for human Peripheral-type Benzodiazepine Receptor (PBR) (AID 2283331);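 note: hits reduce radioligand binding relative to DMSO baseline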
Sequence of human Peripheral-type Benzodiazepine Receptor (PBR), TSPO (gene 706) (P30536 whole entry, looked up): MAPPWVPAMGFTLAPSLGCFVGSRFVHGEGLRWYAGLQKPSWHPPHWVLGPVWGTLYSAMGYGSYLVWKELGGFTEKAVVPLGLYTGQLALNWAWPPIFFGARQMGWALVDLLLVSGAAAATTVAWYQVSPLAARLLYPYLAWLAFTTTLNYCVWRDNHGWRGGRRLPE
In short: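 Cell-free radioligand displacement, human colonic membranes, 1 h exposure. Filter radiodetection read-out. Single-concentration duplicates (25 uM), then concentration-response for actives; DMSO negative control.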

[3] = NVS_IC_rCaDHPRCh_L: NovaScreen (NVS) Ion Channel Assay for rat Calcium Channel, Type L, Dihydropyridine Site (CaDHPRCh_L) (AID 2283320)
In short: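 Rat cortex membrane preparation; dihydropyridine-site radioligand displacement read 1 h post-dose by filtration and scintillation. Primary single-point screen 25 uM in duplicate, then concentration series to 50 uM maximum; DMSO as negative control.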

[4] = target: rat Vasopressin 1 Receptor (V1), Avpr1a (gene 25107) (UniProt P30560); test: NVS_GPCR_rV1: NovaScreen (NVS) G Protein-Coupled Receptor Assay for rat Vasopressin 1 Receptor (V1) (AID 2283316)
Sequence of rat Vasopressin 1 Receptor (V1), Avpr1a (gene 25107) (P30560 whole entry, looked up): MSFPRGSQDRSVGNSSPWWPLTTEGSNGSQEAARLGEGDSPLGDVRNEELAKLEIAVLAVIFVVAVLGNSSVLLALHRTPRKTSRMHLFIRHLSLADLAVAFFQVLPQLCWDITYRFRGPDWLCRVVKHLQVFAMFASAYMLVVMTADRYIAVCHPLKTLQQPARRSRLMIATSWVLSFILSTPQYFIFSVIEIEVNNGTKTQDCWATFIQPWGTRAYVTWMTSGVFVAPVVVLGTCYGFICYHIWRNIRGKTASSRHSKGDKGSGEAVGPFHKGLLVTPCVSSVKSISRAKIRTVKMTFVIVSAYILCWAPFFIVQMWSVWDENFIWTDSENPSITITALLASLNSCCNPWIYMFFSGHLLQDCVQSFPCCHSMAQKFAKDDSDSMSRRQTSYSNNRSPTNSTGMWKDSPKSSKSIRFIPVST
In short: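 Concentration-response up to 50 uM for chemicals passing a threshold such as 30% inhibition in an initial duplicate 25 uM screen. Displacement of radioligand from rat liver membranes measured after 1.5 h by filtration and scintillation.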

[5] = target: rat Thyrotropin Releasing Hormone Receptor (TRH), Trhr (gene 25570) (UniProt Q01717); test: NVS_GPCR_rTRH: NovaScreen (NVS) G Protein-Coupled Receptor Assay for rat Thyrotropin Releasing Hormone Receptor (TRH) (AID 2283329);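 note: hit means lower bound tracer signal versus DMSO baseline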
Sequence of rat Thyrotropin Releasing Hormone Receptor (TRH), Trhr (gene 25570) (Q01717 whole entry, looked up): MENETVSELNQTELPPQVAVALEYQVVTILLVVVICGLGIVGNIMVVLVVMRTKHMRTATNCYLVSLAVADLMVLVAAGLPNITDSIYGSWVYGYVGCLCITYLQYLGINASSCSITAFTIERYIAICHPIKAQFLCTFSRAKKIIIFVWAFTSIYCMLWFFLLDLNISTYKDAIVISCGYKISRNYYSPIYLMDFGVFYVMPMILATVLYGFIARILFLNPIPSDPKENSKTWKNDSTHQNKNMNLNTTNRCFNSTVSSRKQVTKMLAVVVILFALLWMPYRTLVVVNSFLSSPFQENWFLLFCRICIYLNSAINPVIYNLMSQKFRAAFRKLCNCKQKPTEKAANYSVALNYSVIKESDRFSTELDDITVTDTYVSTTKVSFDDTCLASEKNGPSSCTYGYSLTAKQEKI
In short: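 Rat forebrain membranes; radioligand displacement at TRH receptor by filter-based scintillation counting, read 4 h after dosing. Duplicate single-point screen at 25 uM, actives rerun in concentration series; loss of signal relative to DMSO.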

[6] = target: human Androgen Receptor (AR), AR (gene 367) (UniProt P10275); test: NVS_NR_hAR: NovaScreen (NVS) Nuclear Receptor Binding Assay for human Androgen Receptor (AR) (AID 2283332)
Sequence of human Androgen Receptor (AR), AR (gene 367) (P10275 whole entry, looked up): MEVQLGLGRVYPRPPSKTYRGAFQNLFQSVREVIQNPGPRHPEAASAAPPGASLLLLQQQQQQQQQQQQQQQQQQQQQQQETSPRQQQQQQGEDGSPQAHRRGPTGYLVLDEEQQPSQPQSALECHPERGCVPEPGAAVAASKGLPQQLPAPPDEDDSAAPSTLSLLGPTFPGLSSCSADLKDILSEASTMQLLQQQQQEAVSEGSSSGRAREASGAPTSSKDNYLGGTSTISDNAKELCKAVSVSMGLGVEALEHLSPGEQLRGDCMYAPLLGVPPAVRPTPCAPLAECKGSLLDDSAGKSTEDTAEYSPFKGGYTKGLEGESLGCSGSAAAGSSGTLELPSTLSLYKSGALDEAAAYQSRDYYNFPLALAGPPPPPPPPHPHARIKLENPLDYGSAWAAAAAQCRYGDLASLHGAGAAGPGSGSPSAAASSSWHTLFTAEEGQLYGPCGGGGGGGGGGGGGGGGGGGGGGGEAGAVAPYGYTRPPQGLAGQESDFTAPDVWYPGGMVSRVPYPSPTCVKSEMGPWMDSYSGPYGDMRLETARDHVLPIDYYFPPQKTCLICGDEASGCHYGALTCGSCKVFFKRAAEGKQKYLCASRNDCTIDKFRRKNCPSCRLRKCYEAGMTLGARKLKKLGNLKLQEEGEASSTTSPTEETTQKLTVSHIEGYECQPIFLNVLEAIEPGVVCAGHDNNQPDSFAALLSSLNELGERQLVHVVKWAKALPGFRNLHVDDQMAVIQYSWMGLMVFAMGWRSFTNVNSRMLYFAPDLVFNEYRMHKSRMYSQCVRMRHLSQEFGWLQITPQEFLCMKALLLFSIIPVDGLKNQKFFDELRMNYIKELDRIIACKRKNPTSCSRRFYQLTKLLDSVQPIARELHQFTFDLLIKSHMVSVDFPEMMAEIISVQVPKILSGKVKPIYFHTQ
In short: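 LnCAP cell-free extract; radioligand displacement read by scintillation counting after 20 h. Primary screen single concentration 25 uM in duplicate, actives then run as concentration series; loss-of-signal fitted relative to DMSO baseline.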

## CCCCCc1ccc(O)cc1
[1]
  AC50: 1.07 µM (active)
[2]
  AC50: 25 µM (active)

## CCCCc1oc2ccccc2c1C(=O)c1cc(I)c(OCCN(CC)CC)c(I)c1
[3]
  AC50: 0.772 µM (active)
[1]
  AC50: 1.67 µM (active)
[2]
  AC50: 5.22 µM (active)

## CS(=O)(=O)c1ccc([C@@H](CC2CCCC2)C(=O)Nc2cnccn2)cc1Cl
[4]
  outcome: inactive
[5]
  outcome: inactive

## O=C(CCCN1CCC(O)(c2ccc(Cl)cc2)CC1)c1ccc(F)cc1
[3]
  AC50: 3.15 µM (active)
[1]
  AC50: 0.376 µM (active)

## Clc1ccc(Nc2nnc(Cc3ccncc3)c3ccccc23)cc1
[1]
  AC50: 2.08 µM (active)
[2]
  AC50: 1.95 µM (active)

## C=CC(=O)OCCN(CC)CC
[1]
  outcome: inactive

## Cc1ccc(S(=O)(=O)O)cc1
[5]
  AC50: 0.167 µM (active)

## Cc1ccc(C)c(S(=O)(=O)O)c1
[5]
  AC50: 0.194 µM (active)

## NC(=NCCCCCCN=C(N)/N=C(\N)Nc1ccc(Cl)cc1)/N=C(\N)Nc1ccc(Cl)cc1
[1]
  outcome: inactive
[2]
  AC50: 10.3 µM (active)

## NCCN
[5]
  outcome: inactive

## CC(C)(c1ccc(Oc2ccc(N)cc2)cc1)c1ccc(Oc2ccc(N)cc2)cc1
[6]
  AC50: 9 µM (active)

## CC(C)[C@@H]1CC[C@@H](C)C[C@H]1O
[6]
  AC50: 13.1 µM (active)

## CN(Cc1cnc2nc(N)nc(N)c2n1)c1ccc(C(=O)N[C@@H](CCC(=O)O)C(=O)O)cc1
[1]
  outcome: inactive
[2]
  outcome: inactive
[6]
  outcome: inactive

## CCCCCC(C)OC(=O)COc1ccc(Cl)c2cccnc12 (stereo unspecified)
[2]
  AC50: 4.96 µM (active)

## CCc1ccccc1O
[5]
  outcome: inactive

## CCCCC(CC)C(=O)OCCOCCOCCOCCOC(=O)C(CC)CCCC (stereo unspecified)
[2]
  AC50: 15.8 µM (active)

## CCCCCCC(C)(C)C(=O)O
[5]
  outcome: inactive
